This is a sample that favours compounds with a hit; in the whole collection about 5.7% have one here.
RORg inh – blocks mouse ROR gamma transcriptional activity | Drosophila S2 Gal4-RORgamma UAS-luciferase reporter, 20 h | Potency, µM (titrated, usually from 53.6 µM), hits mostly inhibitors | actives 5.4% (n = 310,000); further: nearly all actives have a fitted effect of over 60% in size
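Drosophila S2 cells stably expressing Gal4-DBD/mouse RORγ fusion under metallothionein promoter plus UAS-luciferase; compound 1 h, then 700 uM CuSO4 induction for 20 h at ambient temperature; inhibition read as reduced luminescence.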
B2AR arrestin – recruits beta-arrestin to the human beta2-adrenergic receptor; actives 0.02% (n = 330,000); Potency, µM (titrated, usually from 46.1 µM), hits mostly activators; AID 492947; P07550; beta-arrestin recruitment to beta2AR, cell-based reporter; further: nearly all actives have a fitted effect of over 65% in size
Target sequence (P07550 whole entry, looked up): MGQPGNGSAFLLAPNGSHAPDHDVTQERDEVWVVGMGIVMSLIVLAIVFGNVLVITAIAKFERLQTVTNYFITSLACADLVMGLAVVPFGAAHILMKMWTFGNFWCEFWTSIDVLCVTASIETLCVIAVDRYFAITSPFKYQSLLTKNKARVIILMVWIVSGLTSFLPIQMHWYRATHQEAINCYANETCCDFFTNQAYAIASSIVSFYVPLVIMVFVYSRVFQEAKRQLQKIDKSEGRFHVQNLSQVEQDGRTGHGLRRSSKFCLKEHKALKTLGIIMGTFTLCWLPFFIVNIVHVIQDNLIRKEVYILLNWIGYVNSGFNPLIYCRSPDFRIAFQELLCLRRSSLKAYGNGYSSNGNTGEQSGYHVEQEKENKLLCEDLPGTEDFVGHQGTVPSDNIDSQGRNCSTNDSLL
NPSR antagonist – antagonists of human neuropeptide S receptor cAMP signaling; actives 1% (n = 220,000); Q6W5P4; AID 1461; Potency, µM (doses to about 38.3 µM), most hits filed as inhibitors; CHO-NPSR cells, cAMP TR-FRET, antagonist mode; further: nearly all actives have a fitted effect of over 50% in size
VP16 counter – inhibits Gal4-VP16 luciferase reporter, ROR gamma counter-screen; Drosophila S2 Gal4-VP16 UAS-luciferase, luminescence, 20 h; Potency, µM (doses to about 53.6 µM), usual class: inhibitors; AID 2546; actives 3.5% (n = 310,000);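 further: Gal4-VP16 expression switched on by copper sulfate through the metallothionein promoter; nearly all actives have a fitted effect of over 50% in size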
A number is an active result; . = inactive; ? = inconclusive; / = not tested or not shown; [ ] = dose if it differs, or a comment. The call rests on the fitted dose curve; in most records, active means well fitted curve in the direction sought with a large enough effect; inconclusive means small, poorly fitted or top-dose-only effect, or another doubt; inactive means no such curve, though single readings can be large; an effect the other way counts as inactive or inconclusive.

SMILES | RORg inh | B2AR arrestin | NPSR antagonist | VP16 counter
CC(=O)Nc1ccc(S(=O)(=O)NCC2CCC(C(=O)N3CC(C)CC(C)C3)CC2)cc1 (centres undefined) | . | . | / | .
CC[C@H](C)[C@H](NC(=O)[C@H](Cc1ccc(O)cc1)NC(=O)[C@@H]1CCCN1C(=O)[C@H](CCCN=C(N)N)NC(=O)[C@H](CCCN=C(N)N)NC(=O)[C@@H]1CCCN1C(=O)[C@H](CCCCN)NC(=O)[C@H](CC(N)=O)NC(=O)[C@H](CCC(N)=O)NC(=O)[C@H](Cc1ccc(O)cc1)NC(=O)[C@H](CC(C)C)NC(=O)[C@@H]1CCC(=O)N1)C(=O)N[C@@H](CC(C)C)C(=O)O | . | / | / | .
CN1CCN(c2ncc3nc(-c4ccccc4)c(=O)n(C4CC4)c3n2)CC1 | . | / | / | .
C/C=C/C(=O)C[C@H]1CC[C@@H](C)[C@@H](CCO)O1 | . | / | / | .
O=C(c1cccc(F)c1)N1CCC2(CC1)CN(c1ccccc1)C2 | . | / | / | .
O=C(Nc1nnc(-c2cccs2)o1)c1ccco1 | 2.5µM | . | . | 6.3µM
CC(C)CC(=O)/C(=C\c1ccc(Cl)cc1Cl)n1cncn1 | 4.47µM | . | . | 5.01µM
CCCCC(=O)NC(c1ccc(N(C)C)cc1)c1ccc2cccnc2c1O (centres undefined) | 5µM | . | / | 3.2µM
Fc1ccc(C(c2ccc(F)cc2)N2CCN(C/C=C/c3ccccc3)CC2)cc1 | . | . | ? | ?
COc1ccc(CN2CSC(=S)N(Cc3ccccc3)C2)cc1 | ? | ? | / | 10µM
Cc1nc2ccc(NC(=O)c3cc([N+](=O)[O-])cc([N+](=O)[O-])c3Cl)cc2s1 | ? | . | ? | 3.2µM
CC(OC(=O)c1ccc(S(=O)(=O)NCc2ccco2)cc1)C(=O)Nc1ccc(Cl)cn1 (centres undefined) | ? | . | . | .
Cc1ccc(CS/C(Nc2ccccc2C)=C(\C#N)C(N)=O)c(C)c1 | . | . | ? | .
CSc1ccccc1NC(=S)NC1CCCC1 | 6.3µM | . | / | 7.1µM
COc1ccc(Nc2c3c(nc4c(-c5ccccc5)c(C)nn24)CCC3)cc1 | 3.2µM | . | . | 3.5µM
O=C(COC(=O)c1cc(S(=O)(=O)N2CCOCC2)ccc1Cl)NCc1ccccc1 | / | . | / | /
O=C1c2sc3nc4ccccc4n3c2C(=O)N1c1ccccc1Cl | . | . | 10µM | .
CC1CCCC(NC(=O)COC(=O)[C@@H](NC(=O)c2ccc(F)cc2)C(C)C)C1C (some centres undefined) | / | . | / | /
CCn1c(CN2CCOCC2)nnc1SCC(=O)Nc1ccc(C(C)=O)cc1 | . | . | / | .
COc1ccc(/C=N/NC(=O)c2ccncc2)cc1CSc1nc2ccccc2s1 | 7.08µM | . | . | 6.31µM
COC(=O)[C@@H]1C[C@H]1[C@@H](N)c1ccccc1 | . | / | / | .
O=C(c1ccc(-c2ccccc2)cc1)C1CCCN(C(=O)c2ccncc2)C1 (centres undefined) | . | . | . | .
COc1ccccc1NC(=O)CSC1CC(=O)N(c2ccc3c(c2)OCO3)C1=O (centres undefined) | 5.6µM | . | . | 5µM
COCCCN(C(=S)Nc1cc(Cl)cc(Cl)c1)C(C)c1ccncc1 (centres undefined) | ? | . | ? | ?
CN(Cc1ccccc1)S(=O)(=O)c1ccc(NC(=S)NC(=O)C(C)(C)C)cc1 | 13µM | . | . | ?
SMILES | RORg inh | B2AR arrestin | NPSR antagonist | VP16 counter
COc1cccc2cc(C(C)N(CCCN3CCOCC3)C(=S)Nc3ccc(C)c(C)c3)oc12 (centres undefined) | 11.2µM | . | . | ?
Cc1cc(SCC(=O)c2cccs2)nc2ccccc12 | . | . | . | .
O=C(NNC(=S)NC(=O)c1cccs1)c1ccc(NC(=O)c2ccccc2)cc1 | 4.5µM | . | . | 6.3µM
Cc1cc(Sc2ncnc(N)c2[N+](=O)[O-])ncn1 | 3.5µM | . | . | 4.5µM
CC(C)CC(=O)NC(=S)NCCc1ccccc1 | 1.8µM | . | . | 7.9µM
Cc1ccnc(Sc2ncccc2[N+](=O)[O-])n1 | . | . | . | .
CCOC(=O)CN1C(=O)CN(c2ccc(C)cc2)C1=O | . | . | . | .
CCC(=O)Nc1ccc(-c2nnc(SCC(=O)NCC3CCCO3)n2C)cc1 (centres undefined) | . | . | . | .
COc1ccccc1COc1ccc2c(C)c(CCC(=O)O)c(=O)oc2c1C | 7.9µM | . | / | ?
O=C(N/N=C/c1cc2c(cc1[N+](=O)[O-])OCO2)c1ccc2c(c1)OCO2 | . | . | / | .
Oc1ccc(-c2n[nH]c(=S)n2Cc2ccccc2)cc1 | .[0.365 µM] | . | . | /
COc1cc(O)c(C(CC(=O)N2CCCC(C)C2)c2ccc(N(C)C)cc2)c(OC)c1 (centres undefined) | 2µM | . | . | .
CCOCC(=O)Nc1cc(Cl)c(OC)cc1OC | . | . | . | .
COc1ccc2[nH]c3c(c2c1)CCNC3=O | . | / | / | .
COc1cc(/C=N/Nc2nc3ccccc3[nH]2)ccc1O | ? | . | . | .
COc1ccc2oc(-c3ccc(O)cc3)cc(=O)c2c1 | 25.1µM | / | / | 25.1µM
Cc1cc(Cn2nc(C(=O)NCC3CC3)cc2-c2ccccc2)on1 | / | . | / | /
O=C(CSc1nnc(Cc2cccs2)n1Cc1ccco1)Nc1cccc(Cl)c1 | ? | . | . | 11.2µM
COc1cccc(NC(=O)Nc2ccc3c(c2)nc(C)n3C)c1 | 8.91µM | . | . | 11.2µM
CC(OC(=O)CCCSc1nc2ccccc2s1)C(=O)NC(N)=O (centres undefined) | 4.47µM | . | . | 3.98µM
CCn1nnc(NC(=S)NC(=O)c2ccc(-c3cccc(Cl)c3)o2)n1 | 0.28µM | 18µM | . | 2.8µM
COc1cc(OC)cc(-c2nc3ccccc3c(=O)n2OC(=O)c2ccc(Br)cc2)c1 | 10µM | . | . | 11µM
CC1(C)O[C@@H]2C[C@H]3[C@@H]4CCC5=CC(=O)C=C[C@]5(C)[C@@]4(F)[C@@H](O)C[C@]3(C)[C@]2(C(=O)CO)O1 | ? | . | . | .
CCCCn1c(SC(C)C(N)=O)nc2cc(C(=O)OC)ccc2c1=O (centres undefined) | 14.1µM | . | . | .
COc1ccc(Cl)cc1-c1ccc(C(=O)O)s1 | . | / | / | .
SMILES | RORg inh | B2AR arrestin | NPSR antagonist | VP16 counter
C[C@@H]1[C@H](O)C[C@@]23COC(=O)C2=CCCC3[C@@]1(C)CCC1COC(=O)C1 (some centres undefined) | / | . | / | /
S=c1[nH]nc(CN2CCCCC2)n1-c1ccc(Cl)cc1 | 7.1µM | . | . | ?
CCC(C)NS(=O)(=O)c1ccc(F)c(C(=O)Nc2c(F)cc(F)cc2Br)c1 (centres undefined) | . | . | . | .
CC(C)(C)NC(=S)NC(C)(C)C | 11µM | . | . | ?
CCOc1ccc(N/C=C/C(=O)c2ccc3ccccc3c2)c([N+](=O)[O-])c1 | . | . | . | .
CC(C)NC(=S)N/N=C/c1cc(Br)ccc1O | 5µM | . | . | 4.5µM
CC(C)(C)c1ccc(/C=C/C(=O)NC2=NCCS2)cc1 | 2.82µM | . | . | 4.47µM
COc1ccc(CNC(=S)Nc2cccc(C)c2C)cc1 | 2.51µM | . | . | 7.94µM
Cc1ccc2oc(-c3ccccc3)c(C(=O)O)c(=O)c2c1 | 7.08µM | . | . | 11.2µM
CCCCC(=O)Nc1ccc(C(=O)NNC(=S)NC(=O)c2cccs2)cc1 | 7.9µM | . | . | 8.9µM
